Usually AC50 stands for the midpoint of the concentration-response curve, whichever way the signal moves.

Results filed as inconclusive are left out. Active and inactive are the calls of the source. Rule for the calls: active = hit-call score of the fitted dose curve at least 0.9, where 1 is the maximum; inconclusive = response in the unintended direction; inactive = score below 0.9.

Chain of bovine Gamma-Aminobutyric Acid Type A Receptor BDZ, alpha 5 site (GABARa5), GABRA5 (gene 523515) (Q08E50 whole entry, looked up): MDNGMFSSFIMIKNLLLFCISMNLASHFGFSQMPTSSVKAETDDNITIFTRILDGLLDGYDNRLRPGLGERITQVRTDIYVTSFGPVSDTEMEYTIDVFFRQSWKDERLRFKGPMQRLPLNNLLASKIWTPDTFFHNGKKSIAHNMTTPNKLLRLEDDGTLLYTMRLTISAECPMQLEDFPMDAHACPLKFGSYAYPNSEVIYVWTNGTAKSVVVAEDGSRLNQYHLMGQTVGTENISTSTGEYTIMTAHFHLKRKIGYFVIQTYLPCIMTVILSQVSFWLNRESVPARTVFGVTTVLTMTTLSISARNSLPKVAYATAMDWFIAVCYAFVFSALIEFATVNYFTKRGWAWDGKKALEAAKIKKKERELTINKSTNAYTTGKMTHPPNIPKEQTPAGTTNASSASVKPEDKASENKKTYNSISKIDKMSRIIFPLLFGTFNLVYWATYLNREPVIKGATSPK

The target in the experiment is bovine Gamma-Aminobutyric Acid Type A Receptor BDZ, alpha 5 site (GABARa5), GABRA5 (gene 523515) (UniProt Q08E50). Description: NVS_LGIC_bGABARa5: NovaScreen (NVS) Ligand-Gated Ion Channel Assay for bovine Gamma-Aminobutyric Acid Type A Receptor BDZ, alpha 5 site (GABARa5) (AID 2283323). Summed up:
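Radioligand competitive displacement binding on bovine hippocampal membranes, read 1 hr after dosing by filter-based scintillation counting. Primary screen at 25 uM in duplicate; actives (e.g. ≥30% inhibition) then run in concentration-response up to 50 uM.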
With `CC1=NNC(=O)N(/N=C/c2cccnc2)C1`, the outcome was inactive.

For the molecule `CCCCOC(=O)c1ccccc1C(=O)O`, the molecule was called inactive.

In the case of `CC[C@H](C)[C@H]1O[C@]2(C=C[C@@H]1C)C[C@@H]1C[C@@H](C/C=C(\C)[C@@H](O[C@H]3C[C@H](OC)[C@@H](O[C@H]4C[C@H](OC)[C@@H](NC)[C@H](C)O4)[C@H](C)O3)[C@@H](C)/C=C/C=C3\CO[C@@H]4[C@H](O)C(C)=C[C@@H](C(=O)O1)[C@]34O)O2`, the AC50 was 1.56 µM (active).

Turning to `O=[N+]([O-])c1cc(C(F)(F)F)c(Cl)c([N+](=O)[O-])c1Nc1ncc(C(F)(F)F)cc1Cl`, the result was inactive.

The values are drawn from PubChem BioAssay (EPA / NIEHS).
